Laboratory results: PubChem BioAssay (NCI)
About 79,000 compounds went through this panel and 15% of them were active in at least one assay; those are over-represented in the sample as a whole. Active and inactive are the calls of the source. Cut-off read from the data, not from the text of the source: active = growth inhibition above about 70%; inactive = the rest.

Tests used:
[1] = NCI Yeast Anticancer Drug Screen. Data for the rad52 strain (AID 147);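 note: 0% = growth of vehicle-treated control cultures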; conditions: S. cerevisiae rad52 mutant growth inhibition, stronger effect = higher value
Method in brief: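 Screen used a yeast mutant impaired in DNA repair. After compound exposure, growth was measured. Values reflect inhibition compared with vehicle-treated cells.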

[2] = NCI Yeast Anticancer Drug Screen. Data for the wt1 strain (AID 149);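 note: 0% = growth of vehicle-treated wt1 cultures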; conditions: S. cerevisiae wt1 strain (SPY 50644) growth inhibition, stronger effect = higher value
Method in brief: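 Using yeast strain wt1, compound-induced growth inhibition was determined against vehicle-treated cultures.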

[3] = NCI Yeast Anticancer Drug Screen. Data for the rad50EPP+ strain (AID 151);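 note: 0% = growth of vehicle-treated control cultures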; conditions: S. cerevisiae rad50 mutant strain, stronger effect = higher value
Method in brief: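 Exposing the rad50EPP+ strain to each compound, growth was compared with vehicle-only cultures to give inhibition.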

[4] = NCI Yeast Anticancer Drug Screen. Data for the rad50 strain (AID 155);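 note: 0% = growth of vehicle-only cultures of the same strain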; conditions: S. cerevisiae rad50 strain growth inhibition, stronger effect = higher value
Method in brief: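 Relative growth inhibition (compound vs vehicle) was measured in yeast with a defined repair-gene alteration.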

[5] = NCI Yeast Anticancer Drug Screen. Data for the mec2-1 strain (AID 157); conditions: S. cerevisiae mec2-1 strain, stronger effect = higher value
Method in brief: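 Readout is yeast growth inhibition, normalised to vehicle-treated controls, in the mec2-1 strain exposed to compound.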

[6] = NCI Yeast Anticancer Drug Screen. Data for the rad14 strain (AID 159);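 note: 0% = growth of vehicle-treated control cultures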; conditions: S. cerevisiae rad14 strain growth inhibition, stronger effect = higher value
Method in brief: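 Screen for anticancer potential: a yeast strain altered in DNA damage repair is grown with compound, and reduced growth is quantified against vehicle controls.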

[7] = NCI Yeast Anticancer Drug Screen. Data for the sgs1 mgt1 strain (AID 161);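 note: 0% = growth of cultures given vehicle only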; conditions: S. cerevisiae sgs1 mgt1 strain, stronger effect = higher value
Method in brief: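 Compounds are added to genetically altered yeast, and growth is compared with cultures given vehicle alone to give percent inhibition.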

[8] = NCI Yeast Anticancer Drug Screen. Data for the CLN2oe strain (AID 163);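 note: 0% = growth of vehicle-only control cultures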; conditions: S. cerevisiae CLN2oe strain, stronger effect = higher value
Method in brief: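 Values reflect how much compound exposure reduced yeast growth, referenced to vehicle-exposed cells. Assay organism is a strain with a defined genetic change affecting cell-cycle control.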

[9] = NCI Yeast Anticancer Drug Screen. Data for the cln2 rad14 strain (AID 165);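 note: 0% = growth equal to vehicle treated cultures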; conditions: S. cerevisiae cln2 rad14 strain, stronger effect = higher value
Method in brief: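 Relative to vehicle controls, growth inhibition of compound-treated cln2 rad14 yeast was recorded.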

[10] = NCI Yeast Anticancer Drug Screen. Data for the bub3 strain (AID 167); conditions: S. cerevisiae bub3 mutant strain, stronger effect = higher value
Method in brief: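 Screening used yeast with an engineered genetic alteration affecting cell cycle control. Compound-exposed cultures were compared with vehicle cultures, and reduced growth was taken as inhibition.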

[11] = NCI Yeast Anticancer Drug Screen. Data for the wt2 strain (AID 169);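 note: 0% = growth of vehicle-treated yeast cultures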; conditions: S. cerevisiae wt2 strain growth inhibition, stronger effect = higher value
Method in brief: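 Values express reduction in yeast growth under compound treatment, referenced to vehicle-treated cells.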

[12] = NCI Yeast Anticancer Drug Screen. Data for the mlh1 strain (AID 171);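 note: 0% = growth of vehicle-treated control cultures of the same strain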; conditions: S. cerevisiae mlh1 strain growth inhibition, stronger effect = higher value
Method in brief: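 Steps: expose the defined-mutant yeast strain to compound; expose a parallel culture to vehicle; measure growth; express compound effect as inhibition relative to the vehicle culture.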

[13] = NCI Yeast Anticancer Drug Screen. Data for the sgs1 strain (AID 173);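 note: 0% = growth of vehicle-only control cultures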; conditions: S. cerevisiae sgs1 mutant, stronger effect = higher value
Method in brief: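 Treat defined-mutant yeast with compound; measure growth; calculate inhibition relative to vehicle-treated cells.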

[14] = NCI Yeast Anticancer Drug Screen. Data for the mlh1 rad18 strain (AID 175); conditions: S. cerevisiae mlh1 rad18 strain growth inhibition, stronger effect = higher value
Method in brief: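 Test agents were incubated with a yeast strain of defined genotype (DNA damage repair defect). Inhibition of growth was derived by comparison with vehicle-exposed cultures.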

[15] = NCI Yeast Anticancer Drug Screen. Data for the rad18 strain (AID 177); conditions: S. cerevisiae rad18 mutant growth inhibition, stronger effect = higher value
Method in brief: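 A genetically defined yeast mutant impaired in DNA damage repair was treated with test compounds, then its growth was measured against cultures receiving vehicle alone.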

[16] = at 5.0 µM (retest, dose inferred, filed as 0.5)
[17] = at 50.0 µM (retest, dose inferred, filed as 5.0)

Measured: growth inhibition

BrC/C=C/C[P+](c1ccccc1)(c1ccccc1)c1ccccc1
active: [1]; at 11.0 µM 96% | [1]; at 33.0 µM 98% | [1]; at 100.0 µM 99% | [2]; at 11.0 µM 94% | [2]; at 33.0 µM 98% | [2]; at 100.0 µM 98% | [3]; at 100.0 µM 91% | [4]; [16] 79% | [4]; at 11.0 µM 93% | [4]; at 33.0 µM 98% | [4]; [17] 79% | [4]; at 50.0 µM 90% | [4]; at 100.0 µM 98% | [5]; at 11.0 µM 96% | [5]; at 33.0 µM 98% | [5]; at 50.0 µM 92.9% | [5]; at 100.0 µM 99% | [6]; at 11.0 µM 96% | [6]; at 33.0 µM 99% | [6]; at 100.0 µM 99% | [7]; at 50.0 µM 92% | [8]; at 11.0 µM 94% | [8]; at 33.0 µM 98% | [8]; at 100.0 µM 99% | [9]; at 50.0 µM 87.7% | [10]; at 11.0 µM 94% | [10]; at 33.0 µM 98% | [10]; at 50.0 µM 88.7% | [10]; at 100.0 µM 98% | [11]; at 11.0 µM 95% | [11]; at 33.0 µM 98% | [11]; at 100.0 µM 99% | [12]; at 11.0 µM 83% | [12]; at 33.0 µM 98% | [12]; at 100.0 µM 99% | [13]; at 11.0 µM 95% | [13]; at 33.0 µM 98% | [13]; at 100.0 µM 99% | [14]; at 50.0 µM 87.7% | [15]; at 11.0 µM 96% | [15]; at 33.0 µM 98% | [15]; at 100.0 µM 98%
inactive: [1]; at 1.2 µM 8% | [1]; at 3.7 µM 27% | [2]; at 1.2 µM 4% | [2]; at 3.7 µM 9% | [3]; at 1.2 µM -12% | [3]; at 3.7 µM -14% | [3]; at 11.0 µM -8% | [3]; at 33.0 µM 45% | [4]; at 1.2 µM 7% | [4]; at 3.7 µM 13% | [5]; at 1.2 µM 5% | [5]; at 3.7 µM 12% | [5]; [16] 23% | [5]; [17] 23% | [6]; at 1.2 µM 5% | [6]; at 3.7 µM 7% | [7]; [16] 18% | [7]; [17] 18% | [8]; at 1.2 µM -3% | [8]; at 3.7 µM 10% | [9]; [16] 47% | [9]; [17] 47% | [10]; at 1.2 µM -5% | [10]; at 3.7 µM -7% | [10]; [16] 18% | [10]; [17] 18% | [11]; at 1.2 µM 3% | [11]; at 3.7 µM 9% | [12]; at 1.2 µM -5% | [12]; at 3.7 µM 1% | [13]; at 1.2 µM 4% | [13]; at 3.7 µM 10% | [14]; [16] 43% | [14]; [17] 43% | [15]; at 1.2 µM 9% | [15]; at 3.7 µM 33%
